Pf growth 96h – inhibits malaria parasite growth, 96 h. 6.9% of 320,000 active. AID 504834. P. falciparum luciferase reporter growth, 96 h. Potency, µM (doses to about 28.7 µM), inactives show at the top dose activity change, negative = inhibition, usual class: inhibitors; note: potency is the fitted concentration of half-maximal effect; % is set by controls: 0 for no effect and ±100 for the full control effect
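Infected RBCs, 2% Hct / 0.05% parasitemia final; luciferase-reporter P. falciparum; cpd 96 h, 37 C, 5% CO2; luciferase detection reagent; luminescence.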
Lassa entry inh – inhibitors of Lassa virus binding or cell entry. 1.2% of 300,000 active. Potency, µM (top dose mostly 37.9 µM), inactives show at the top dose activity change, negative = inhibition, actives largely listed as inhibitors. AID 540256. Lassa virus pseudotype entry inhibition, cell reporter; calls by dose curve; tested in HEK293 cells; note: potency is the fitted concentration of half-maximal effect; % is set by controls: 0 for no effect and ±100 for the full control effect; nearly all actives have a fitted effect of over 50% in size
Shiga inhibitor – blocks Shiga toxin action in Vero cells | Vero cells, Shiga toxin protein synthesis inhibition reporter | inhibition, % at 38.7 µM | 9.2% of 290,000 active | AID 2315; in the data active = inhibition mostly above about 28%, no sharp cut-off; inactive = mostly below about 43%; note: 0% is about no effect
Pf growth 48h – P. falciparum growth inhibition at 48 hours (one generation). P. falciparum luciferase growth in erythrocytes, 48 h. Potency, µM (highest dose often 28.7 µM), for inactives: at the top dose activity change, negative = inhibition, usual class: inhibitors. 5.9% of 310,000 active; note: potency is the fitted concentration of half-maximal effect; % is set by controls: 0 for no effect and ±100 for the full control effect
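Firefly luciferase activity from engineered P. falciparum reports growth; inhibitors lower the luminescent signal. Cultures contained 2% hematocrit erythrocytes at 0.1% final parasitemia.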
Marburg entry inh – inhibitors of Marburg virus binding or cell entry. Marburg virus pseudotyped entry inhibition, cell reporter. Potency, µM (titrated, usually from 37.8 µM), for the others: at the top dose activity change, negative = inhibition, hits mostly inhibitors. 1.8% of 300,000 active. AID 540276; calls by dose curve; tested in HEK293 cells; note: potency is the fitted concentration of half-maximal effect; % is set by controls: 0 for no effect and ±100 for the full control effect
Cycloheximide cs – counter-screen hit for Shiga toxin inhibitors, cycloheximide; cell reporter, cycloheximide protein synthesis inhibition counterscreen; max response, %; 12% of 300,000 active; in the data active = max response mostly above about 13%, no sharp cut-off; inactive = mostly below about 14%; note: read at 38.3 µM for the half of the compounds with a filed dose; 0% is about no effect
Starred values were filed as active, the others as inactive; ? = inconclusive; · = not tested or not shown; [ ] = dose if it differs, or a comment. Shown are actives, neighbours in structure and some others; about 19% of the full set was active somewhere. Unless noted, calls come from the whole dose curve; as a rule, active = well fitted inhibition curve with a large enough effect; inconclusive = small, poorly fitted or top-dose-only effect, or another doubt; inactive = no such curve, though single readings can be large or run the other way.

SMILES	Pf growth 96h	Lassa entry inh	Shiga inhibitor	Pf growth 48h	Marburg entry inh	Cycloheximide cs
O=C(NCc1ccco1)Nc1ccc2snnc2c1	-3%	-1%	17	·	8%	8
CCC1CCCCN1S(=O)(=O)c1ccc2c(c1)CCCN2C(C)=O (stereo not given)	·	24%[46.1 µM]	·	·	·	·
O=C(CCS(=O)(=O)Cc1ccccc1)Nc1nc2c(s1)CCCC2	-5%	?	3	5%	?	10
Cc1c(NC(=O)c2cc(-c3ccc(Cl)cc3)on2)c(=O)n(-c2ccccc2)n1C	0%	23%	-4	11%	-3%[46.1 µM]	5
Cc1ccc(-c2cn(-c3ccc(OC(F)F)cc3)c3[n+]2CCCCC3)cc1	?	?	-6	1.3µM*	-27%	7
COc1cccc(C(=O)Nc2ccc(Cl)c(C(F)(F)F)c2)c1	?	?	88*	-18%	-1%	51*
Cc1nc(NCc2ccc3c(c2)OCO3)c2nnn(Cc3ccccc3)c2n1	12µM*	-16%	5	3%	?	2
COCCN1Cc2cccc(C(=O)Nc3ccc(S(=O)(=O)N4CCCCCC4)cc3)c2C1=O	?	7%	-6	?	-17%[46.1 µM]	-1
COc1ccc(NC(=O)CSc2nc3c(c(=O)n2-c2ccc(F)cc2)SCC3)cc1	10µM*	·	1	-22%	0%	-1
CC(C)(O)C#Cc1ccc(C(=O)Nc2ccc3c(c2)OCO3)s1	?	?	107*	160%	?	58*
CCCc1cc(=O)oc2c(CN3CCN(C)CC3)c(O)ccc12	-2%	·	-4	1%	·	-1
CCCCN(C(=O)Cc1cccs1)c1nnc(-c2cccnc2)s1	-18%	72%	44*	17%	?	20*
Cc1ccc(-n2nc(C(=O)c3ccccc3)n3c(=O)cc(-c4ccccc4)nc23)cc1	30%	2%	16	15%	-4%	1
O=C(COc1ccc2c(c1)OCO2)Nc1cccc(F)c1	8%	2%	101*	161%	30%[46.1 µM]	35*
COc1ccc(-c2nc3cc(NC(=S)NC(=O)Cc4ccccc4)ccc3o2)cc1	-7%	-14%	37	170%	?	35*
O=C(c1ccc(NS(=O)(=O)c2cccc(F)c2)cc1)N1CCCC1	4%	16%	-7	0%	-18%	10
CCOC(=O)C1=C(c2ccccc2)NC(N)=NC1c1ccc(OCc2ccc(C(=O)OC)cc2)cc1 (stereo not given)	7.4µM*	·	2	4.7µM*	·	-2
Nc1nccnc1C(=O)OCC(=O)NCCc1ccc(S(N)(=O)=O)cc1	4%	1%	·	9%	?	·
Cc1ccc(C(=O)NCC(C)NC(=O)c2ccc(C)c([N+](=O)[O-])c2)cc1[N+](=O)[O-] (stereo not given)	·	-6%	·	·	0%	·
Cc1nc2sc(C(c3cccc(F)c3)N3CCCCC3)c(O)n2n1 (stereo not given)	?	-3%	-5	-18%	22%	-3
COC(=O)c1cccc(S(=O)(=O)N(Cc2ccco2)Cc2cc3ccc(OC)cc3[nH]c2=O)c1	·	3%	-24	?	-29%	-6
COc1ccccc1C(=O)Nc1ccc2oc(-c3ccc(F)cc3)nc2c1	10µM*	-15%	38	5%	?	-1
O=C(OCC(=O)N1CCCCC1)c1cc2ccccc2cc1O	9.3µM*	4%	48	52%	?	24*
O=C(NN=C1CCCCCC1)c1ccc(Br)o1	12%	14%	87*	28%	2%	48*
CC(C)CC(NC(=O)OC(C)(C)C)c1cn([C@@H](CCC(=O)OC(C)(C)C)C(=O)N2CCN(C(=O)OC(C)(C)C)CC2)nn1 (stereo not given in full)	10µM*	·	14	?	·	-2
O=C(Cc1cccs1)Nc1ccc(S(=O)(=O)N2CCCC2)cc1	11%	4%[46.1 µM]	17	-18%	20%[46.1 µM]	11
Cc1ccsc1/C=N/NC(=O)c1cccs1	40%	?	77*	103%	8%	33*
Cc1cc(NC(=O)CSc2nnc(-c3ccncc3)n2C)n(-c2ccccc2)n1	12%	?	-16	2%	7%	-3
c1ccc(-c2ccccc2OCCCN2CCOCC2)cc1	9%	·	21	26%	·	28*
Cc1c(/C(O)=C2\C(=O)C(=O)N(CCN(C)C)C2c2cccnc2)cnn1-c1ccccc1 (stereo not given)	?	-11%	13	65%	?	15*
